Screening results (PubChem BioAssay)
DT40 TDP1 CPT: DT40-hTDP1 cell growth loss with CPT. chicken DT40 Tdp1-/-;hTDP1 cells + 20 nM CPT, ATP luminescence, 48 h. Potency, µM (series often up to 46.2 µM), for the others: at the highest dose activity change, negative = growth inhibition, usual class: inhibitors. hit rate 12% among 420,000. AID 686979; further: potency means the concentration at half of the fitted maximal effect; nearly all actives have a fitted effect of over 55% in size
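Cell growth measured by CellTiter-Glo luminescence after a minimum 48 h, 37 C compound exposure with 20 nM CPT in Tdp1-knockout DT40 cells stably expressing hTDP1, seeded 400/well; qHTS titration format.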
HT1080 IDH1KD tx: kills HT-1080 cells with IDH1 knockdown | Potency, µM (doses to about 46.1 µM), for the others: at the top dose activity, negative = toxicity, most hits filed as cytotoxic | HT-1080 IDH1 knockdown viability, ATP luminescence, 48 h | hit rate 2% among 360,000;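 further: potency means the concentration at half of the fitted maximal effect; 0% = DMSO wells and -100% = cell-free medium wells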
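Luminescent ATP read-out (CellTiter-Glo, 10 min at room temperature) after 48 h compound exposure at 37 °C gave viability of IDH1-knockdown HT-1080 cells. Activity was normalised to DMSO and cell-free wells, then fitted as concentration-response curves.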
IL1B secr inh: inflammasome signaling inhibition, IL-1 beta readout; THP-1 LPS/ATP IL-1B secretion, AlphaLISA, 16 h; hits give low values; activity change, % at 57.5 µM; hit rate 4.7% among 360,000; in the data active means activity change below about -50%; inconclusive means mostly about -30% to -49%
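Secreted IL-1B measured by AlphaLISA bead assay after 16 h compound exposure of THP-1 cells; compounds (final up to 57.5 uM) added 1 h before LPS (250 ng/mL) and ATP (1.25 mM) stimulation; lower signal means less secretion.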
TDP1 cell noCPT: qHTS for Inhibitors of human tyrosyl-DNA phosphodiesterase 1 (TDP1): qHTS in cells in absence of CPT. DT40 Tdp1-/- hTDP1 cells, no CPT, ATP luminescence, 48 h. Potency, µM (series often up to 46.2 µM), for inactives: at the top dose activity change, negative = growth inhibition, actives largely listed as inhibitors. hit rate 15% among 420,000; further: potency means the concentration at half of the fitted maximal effect; nearly all actives have a fitted effect of over 55% in size
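Camptothecin absent (DMSO only). Human TDP1-complemented DT40 knockout cells, 400 cells/well, 37 °C for minimum 48 hr; ATP measured via CellTiter-Glo, 30 min dark incubation, luminescence.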
HT1080-NT tox: kills 2HG-producing HT-1080-NT fibrosarcoma cells; hit rate 1.6% among 360,000; AID 686970; Potency, µM (doses to about 46.1 µM), inactives show top-dose activity, negative = less viability, actives largely listed as cytotoxic; HT-1080-NT fibrosarcoma viability, CellTiter-Glo ATP luminescence, 48 h;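 further: NT is the 2HG producing partner of a matched IDH1 knockdown line; potency means the concentration at half of the fitted maximal effect; 0% = DMSO-treated cells and -100% = media-only wells without cells; nearly all actives have a fitted effect of over 55% in size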
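Read-out is CellTiter-Glo luminescence after 10 minutes at room temperature, following 48 hours' compound treatment of HT-1080-NT cells (750 cells/well, RPMI, 5% FBS, 37 degrees C).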
The depositor's hits bear a star; i = inactive; ? = inconclusive; nt = not tested or not shown; [ ] = another dose, or the depositor's remark. Only some compounds are listed: those with a hit (about 19% of all), similar ones and a draw of the others. Unless noted, the call rests on the fitted dose curve; in most records, active means well fitted curve in the direction sought with a large enough effect; inconclusive means small, poorly fitted or top-dose-only effect, or another doubt; inactive means no such curve, though single readings can be large; an effect the other way counts as inactive or inconclusive. Unless noted, on the % scale 0 is the no-effect control and ±100 the full control effect.

SMILES	DT40 TDP1 CPT	HT1080 IDH1KD tx	IL1B secr inh	TDP1 cell noCPT	HT1080-NT tox
COc1ccccc1S(=O)(=O)c1ccccc1[N+](=O)[O-]	-28%	1%	36	0%	7%
COc1ccc(CCN2C(=O)CC(N3CCOCC3)C2=O)cc1OC (configuration not stated)	60%	16%	40	4%	14%
CCOC(=O)CC1(C)N(S(=O)(=O)c2ccc(C)cc2)c2ccccc2N1S(=O)(=O)c1ccc(C)cc1	?	20%	2	15µM*	19%
CC(C)(C)OC(=O)N(CCc1ccccc1)Cc1cccc(OCc2cccc(NC(=O)c3ccccc3)c2)c1	23µM*	1%	?	18µM*	1%
Cc1cccc(Cn2cnc3c(oc4ccccc43)c2=O)c1	?	nt	nt	-30%	nt
Clc1ccc(CNc2ccc(N3CCN(Cc4ccccc4)CC3)cc2)cc1	?	?	-58*	?	-28%
COc1ccc(C(=O)N2CCC3(CCN(C)CC3)CC2)cc1	9%	nt	nt	7%	nt
CC1CCN(S(=O)(=O)c2ccc(C(=O)N3CCOCC3)cc2)CC1	-5%	21%	i	2%	5%
c1ccc(CSc2ccc3nnc(-c4ccccn4)n3n2)cc1	?	-15%	25	21µM*	9%
COc1ccc(-c2c(C)nn(-c3ccccc3)c2N)cc1	-28%	?	12	-18%	1%
COCCCNC(=O)c1cc2c(=O)n3cccc(C)c3nc2n(C(C)C)c1=N	-17%	-6%	-69*	?	0%
COC(=O)[C@H]1C[C@@]2(O)CN(S(=O)(=O)c3ccc(C)cc3)C[C@@]2(OC(=O)Nc2c(C)noc2C)C[C@H]1C(=O)OC	-1%	-1%	-6	-15%	2%
COc1cc(CN2C[C@@H](CO)O[C@@H](n3cnc4c(N5CCN(c6ccccc6)CC5)ncnc43)C2)cc(OC)c1OC	18µM*	0%	-8	15µM*	-3%
CCOC(=O)N1CCN(C(=O)C[C@@H]2C[C@@]3(C(=O)OCC)CCC=C3N(Cc3ccc(Cl)cc3Cl)C2=O)CC1	18µM*	?	0	15µM*	-17%
CCN(CC)C(=O)c1ccc(N)cc1	1%	6%	-21	7%	-5%
O=C(O)c1sccc1SCc1ccc(Cl)c(Cl)c1	1%	-14%	11	-14%	-2%
COc1ccc(CCC(C)NC2CCCCCCC2)cc1 (configuration not stated)	?	?	-73*	?	?
COc1ccc(CN(C)C(=O)CCC(=O)N2CCN(S(=O)(=O)c3ccc(Cl)cc3)CC2)c(OC)c1	?	-2%	-24	?	-2%
COc1ccc(Cl)cc1N(CC(=O)NCCSc1ccccn1)S(=O)(=O)c1ccccc1	?	-4%	-4	?	-1%
C/C(=N\Nc1ccc(F)cc1)c1ccc(N2CCOCC2)c(F)c1	-25%	-3%	0	4%	-14%
COc1ccc(OS(=O)(=O)c2c(C)noc2C)cc1	-16%	9%	-1	-12%	18%
CC(C)[C@H](NC(=O)OC(C)(C)C)C(=O)NCC1CCC(C(=O)N[C@@H](Cc2ccccc2)C(=O)O)CC1 (some centres not stated)	3%	11%	7	-1%	0%
CCCCN(C(=O)c1ccc(N2CCCC2=O)cc1)c1c(N)n(CCC)c(=O)[nH]c1=O	-15%	0%	-11	6.5µM*	2%
Cc1nc2ccccc2n1/N=C/c1ccc([N+](=O)[O-])o1	1.8µM*	10µM*	-97*	2.9µM*	13µM*
COc1ccc2[nH]c(C)c(CCNC(=S)Nc3ccc(F)cc3)c2c1	16µM*	5%	-30	23µM*	-7%
SMILES	DT40 TDP1 CPT	HT1080 IDH1KD tx	IL1B secr inh	TDP1 cell noCPT	HT1080-NT tox
CC1(c2nnc(-c3ccncc3)o2)CC(c2ccc(F)cc2)=NO1 (configuration not stated)	?	-3%	-23	?	-2%
NNC(=O)Cn1c(-c2nonc2N)nc2ccccc21	-26%	3%	-5	2%	1%
COc1ccc(CCn2c(C)nc3c(c(=O)c4ccccc4n3C)c2=O)cc1	?	?	-18	5.8µM*	?
CC(=O)Nc1ccc(NC(=O)c2nc(S(=O)(=O)Cc3ccccc3)ncc2Cl)cc1	0.26µM*	-3%	nt	0.46µM*	-3%
COc1cc2c3c(c1OC)-c1cc4c(cc1CC3(C#N)N(C(=O)c1ccccc1)CC2)OCO4 (configuration not stated)	?	-6%	11	?	2%
CC1CCCCC12NC(=O)N(CC(=O)Nc1ccc(Cl)c(S(=O)(=O)N3CCOCC3)c1)C2=O (configuration not stated)	?	-1%	24	18µM*	-1%
O=C(CCCN1C(=O)c2ccccc2C1=O)NCCc1ccc(OC(F)F)cc1	18%	?	22	-20%	20%
COc1ccc2c3c(ccc2c1)C(=O)/C(=C/O)CC3	?	-20%	54	16µM*	-8%
CC(NC(=O)C(C)N1CCN(S(=O)(=O)c2ccccc2)CC1)c1ccccc1 (configuration not stated)	-15%	6%	0	-16%	-5%
Cc1ccc(S(=O)(=O)N(C)[C@H]2C[C@H]3c4[nH]c5ccccc5c4CCN3C[C@H]2[C@H](C)O)cc1	21µM*	-25%	-7	?	-27%
c1ccc(COc2ncnc3c2ncn3CCCNCCN2CCOCC2)cc1	33%	-2%	14	4%	5%
O=C(Nc1ccccc1Cl)c1cnccn1	6%	1%	-6	5%	13%
CC1CCc2nc3ccccc3c(C(=O)OCC(=O)N3CCc4ccccc43)c2C1 (configuration not stated)	8.2µM*	-3%	23	5.8µM*	-14%
CCOC(=O)c1ccc(NC2c3ccccc3C(=O)N2c2ccc(C)cn2)cc1 (configuration not stated)	?	-1%	14	?	2%
Cc1ccc(Cl)cc1NC(=O)C(C)n1nnc2sc3c(c2c1=O)CCCC3 (configuration not stated)	26µM*	nt	nt	16µM*	nt
O=C(c1ccc(Cl)c(Cl)c1)N1CCC(=O)N(C(COCc2ccccc2)Cc2ccccc2)CC1 (configuration not stated)	16µM*	?	?	23µM*	?
O=C(COC(=O)C1=Cc2ccccc2OC1)NC1CCCC1	2%	4%[9.24 µM]	9	-1%	-13%
